# Source: PubChem BioAssay (NCI)
# About 83,000 compounds went through this panel and 20% of them were active in at least one assay; those are over-represented in the sample as a whole.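 The test compound was applied at a single concentration to cells in 96-well plates for 48 hours, and percent growth was recorded.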 Unmarked numbers belong to inactive results. Active and inactive are the calls of the source. How the source made its calls: active means growth percent below 10; inactive means the rest.
# Test system: HL-60(TB) leukemia
# Test: NCI-60 one-dose screen, 48 h (100 = growth as untreated, 0 = no growth, -100 = all killed)
# Settings: 10 µM unless noted
row,Compound,growth
1,CC(C)(C)CC(C)(C)Nc1c(-c2c(O)c3ccccc3oc2=O)nc2sccn12,99.7%
2,O=C(Nc1cccc(-n2cc(-c3ccncc3)c(-c3ccc(O)c(Cl)c3)n2)c1)c1cccc(C(F)(F)F)c1,13.3%
3,C=CC[C@]1(O)CC[C@H]2[C@@H]3CCc4cc(O)ccc4[C@H]3CC[C@@]21C,75.1%
4,Cc1cccc(NC(=O)CSc2nc3ccc([N+](=O)[O-])cc3[nH]2)c1,86.1%
5,CC(C)=CCC[C@](C)(O)[C@H]1CC[C@]2(C)[C@@H]1CC[C@@H]1[C@@]3(C)C/C(=C/c4cccc([N+](=O)[O-])c4)C(=O)C(C)(C)[C@@H]3CC[C@]12C,68.4%
6,COc1cc(/C=C/C(=O)c2cc(-c3ccc(F)cc3)ccc2O)cc(OC)c1OC,39.5%
7,COc1ccc(Cn2c(Br)c3c(c2-c2cc(OC)c(OC)c(OC)c2)CCc2sc(NC(=O)c4ccc(OC)cc4)nc2-3)cc1,56.4%
8,CCN1C(=O)N(CC)C2C1NN=c1s/c(=C\c3ccccn3)c(=O)n12 (configuration not stated),-22.5% (active)
9,CNS(=O)(=O)Nc1nccc(Cc2c(C)c3ccc(Oc4ncccn4)cc3oc2=O)c1F,27.9%
10,Cc1nc2sc(C(=O)Nc3cccc(Br)c3)c(N)c2cc1C(=O)c1ccc(C(F)(F)F)cc1,98.7%
11,O=C(Nn1c(NCC(=O)N2c3ccccc3Sc3ccccc32)nnc1-c1ccc(O)cc1)c1ccccc1,98.6%
12,CCn1cc(-c2ccnc3[nH]c(-c4cccc(CN(C)C)c4)cc23)c(-c2ccc(NC(=O)N(C)C)cc2)n1,-40.6% (active)
